Drawing on PubChem BioAssay (NCI), this text covers growth for seven compounds.

Holding throughout (test): NCI-60 one-dose screen, 48 h (100 = growth as untreated, 0 = no growth, -100 = all killed)
What all share (conditions): 10 µM unless noted

Assay [1] has as its system HCT-15 colon.
The subject of assay [2] is HT29 colon.
The test system of assay [3] is SNB-75 CNS.
Assay [4] has as its system SNB-19 CNS.
For assay [5], the system named is U251 CNS.
Assay [6] deals with PC-3 prostate.
Assay [7] deals with SK-MEL-5 melanoma.
The subject of assay [8] is UACC-62 melanoma.
The subject of assay [9] is LOX IMVI melanoma.
The test system of assay [10] is SK-MEL-28 melanoma.
In assay [11] the test system is SK-MEL-2 melanoma.
Assay [12] concerns EKVX NSCLC.
The test system of assay [13] is SN12C renal.
The subject of assay [14] is UO-31 renal.
The subject of assay [15] is TK-10 renal.
Assay [16] has as its system ACHN renal.
Assay [17] has as its system CAKI-1 renal.
For assay [18], the system named is A498 renal.
The test system of assay [19] is CCRF-CEM leukemia.
For assay [20], the system named is MOLT-4 leukemia.

The structures appear in SMILES notation. This is part of a sample that, as a whole, favours compounds with a hit. Of some 83,000 tested, about 20% had one in any assay.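 48-hour exposure, single concentration, 96-well plates; percent growth endpoint where 0 means no net growth. Active: below 10.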 Unmarked numbers belong to inactive results. Activity calls are given as the source filed them.

As for `O=[N+]([O-])c1cc(C(F)(F)F)ccc1Sc1ccc(C(F)(F)F)cc1[N+](=O)[O-]`, the growth in assay [1] is 71.2%; in assay [2], 18.5%; in assay [3] it was 86%; in assay [4] it was 91.5%; in assay [5], 83.9%; in assay [6], 84.6%. For the same compound, the growth in assay [7] is 82.7%; in [8], 77.8%; in [9], 28.1%; in [10], 80.6%; in [11], 73.3%; in assay [12], 87%. The growth in [13] is 72.8%; in assay [14], 77.3%; in assay [15], 98.7%; in assay [16], 86.6%; in [17] it was 44.7%; in assay [18], 87%. Also, the values for the growth in assay [19] and in assay [20] were 14.5% and 9.53% (active), respectively.
Turning to `BrC1=C(Br)C(Br)(Br)C(Br)=C1Br`, the growth was 60.8% in assay [1]; 63.9% in [2]; 72.7% in assay [3]; 92.3% in [4]; 91.9% in [5]; 84.6% in assay [6]. Moreover, the growth in assay [7] was 102%; in assay [8] it was 71%; in [9] it was 45.5%; in assay [10], 93%; in [11] it was 95.3%; in assay [12], 109%. Also, the growth in assay [13] is 86.2%; in [14], 79.3%; in assay [15], 97.8%; in [16], 88.5%; in [17], 87.3%; in [18], 109%. The growth in assay [19] is 17.5%; in assay [20], 17.1%.
As to `CCCCCCCCCCCCCCCC(=O)O[C@@H]1[C@@H](O)[C@@H](O)C([C@H](NC(=O)[C@@H]2C[C@@H](CCC)CN2C)[C@H](C)Cl)O[C@@H]1SC` (stereo not given in full), the growth was 99.9% in [1]; 111% in assay [2]; 96.2% in [3]; 101% in assay [4]; 102% in assay [5]; 97.6% in assay [6]. In addition, the growth in assay [7] was 99.9%; in assay [8] it was 104%; in assay [9], 105%; in assay [10], 112%; in assay [11], 112%; in [12] it was 100%. For the same compound, the growth in assay [13] was 104%; in [14] it was 77.2%; in [15], 115%; in assay [16] it was 95.4%; in [17] it was 96%; in assay [18], 101%. Besides, the results for the growth in assay [19] and in [20] were 101% and 103%, respectively.
In the case of `CCc1c2c(nc3ccc(OCc4ccc(B5OC(C)(C)C(C)(C)O5)cc4)cc13)-c1cc3c(c(=O)n1C2)COC(=O)[C@]3(O)CC`, the growth is 32.9% in assay [1]; 10.2% in [2]; 5.99% (active) in assay [3]; 8.91% (active) in assay [4]; -8.07% (active) in assay [5]; 26.9% in assay [6]. For the same compound, the growth in assay [7] is -54.8% (active); in assay [8], -40.7% (active); in assay [9] it was -55.2% (active); in assay [10], 32.8%; in [11], 20.4%; in [12] it was 35%. Also, the growth was 3.16% (active) in assay [13]; -13.2% (active) in assay [14]; 39.5% in assay [15]; -9.99% (active) in assay [16]; -1.75% (active) in assay [17]; -40.3% (active) in assay [18]. The growth in [19] was 8.7% (active); in assay [20], 8.97% (active).
Regarding `COc1ccc(Oc2nc(Nc3ccc(N4CCOCC4)cc3)ncc2NC(=O)c2cccc(C(F)(F)F)c2)cc1`, the growth in assay [1] was 58.6%; in assay [2], 42.2%; in [3], 82.3%; in [4] it was 87.5%; in [5], 69.3%; in assay [6], 53.7%. The growth in [7] was 92.2%; in [8] it was 78.4%; in assay [9], 52.4%; in [10], 99.5%; in assay [11] it was 97.2%; in [12], 81.3%. Further, the growth was 85.8% in [13]; 71.2% in assay [14]; 93% in [15]; 79.9% in assay [16]; 88.9% in assay [17]; 63.4% in [18]. Further, the figures for the growth in assay [19] and in [20] were 49.9% and 43.7%, respectively.
For `Nc1nc(Nc2cccnc2)sc1C(=O)c1ccccc1F`, the growth was 27.7% in assay [1]; 35.9% in assay [2]; 30.3% in [3]; 43.1% in assay [4]; 42% in assay [5]; 43.2% in assay [6]. Moreover, the growth in assay [7] was 30.1%; in [8], 42.4%; in [9], 29.8%; in [10], 65.9%; in assay [11] it was 48.5%; in [12], 50.7%. Moreover, the growth in [13] is 36.8%; in assay [14], 9.16% (active); in assay [15], 54.6%; in assay [16] it was 9.23% (active); in assay [17], -3.89% (active); in assay [18], 26.4%. Also, the growth in [19] is 4.65% (active); in assay [20] it was 26.8%.
As for `CN1C(=O)/C(=C/c2ccc(C(=O)Nc3ncc(Cc4ccccc4Cl)s3)cc2)SC1=S`, the growth was 42.1% in assay [1]; 69.5% in assay [2]; 69.4% in [3]; 83.3% in assay [4]; 89.4% in assay [5]; 77.6% in assay [6]. Also, the growth in [7] is 62.4%; in assay [8], 18.1%; in assay [9], 45.1%; in [10], 74.8%; in assay [11], 101%; in assay [12], 75.6%. Besides, the growth was 68.6% in assay [13]; 63.5% in assay [14]; 83.6% in assay [15]; 52.1% in assay [16]; 34.1% in [17]; 60.7% in assay [18]. The growth in [19] is 73.7%; in assay [20], 82.1%.
